Results from PubChem BioAssay (NCI).
About 79,000 compounds went through this panel and 15% of them were active in at least one assay; those are over-represented in the sample as a whole. Activity calls are given as the source filed them. Cut-off read from the data, not from the text of the source: active = growth inhibition above about 70%; inactive = the rest.

Assay: NCI Yeast Anticancer Drug Screen. Data for the rad50EPP+ strain (AID 151);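 note: 0% = growth of vehicle-treated control cultures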
Settings: S. cerevisiae rad50 mutant strain, active compounds read high
Experimental: Growth inhibition of yeast strains with defined genetic alterations is measured as a screen for potential anti-cancer activity. Selected strains with alterations in DNA damage repair or cell cycle control were exposed to compounds and growth inhibition was measured relative to vehicle treated controls. The strain used in this assay is rad50EPP+

Row | Compound | growth inhibition (at 1.2 µM) | growth inhibition (at 3.7 µM) | growth inhibition (at 11.0 µM) | growth inhibition (at 33.0 µM) | growth inhibition (at 100.0 µM)
1 | CCCCC(CC)C(=O)[O][Sn]([CH2]CCC)([CH2]CCC)[O]C(=O)C(CC)CCCC (stereo not given) | 18% (inactive) | 6% (inactive) | 8% (inactive) | 12% (inactive) | 29% (inactive)
2 | O=c1ccc2ccccc2c2ccccc12 | -4% (inactive) | 13% (inactive) | 46% (inactive) | 95% (active) | 99% (active)
3 | Cc1cc(S(=O)(=O)Nc2nnc3cnc4ccccc4n23)c(S)cc1Cl | -3% (inactive) | -16% (inactive) | -25% (inactive) | -57% (inactive) | -59% (inactive)
4 | CN(C)[C@@H]1C(=O)C(C(N)=O)=C(O)[C@@]2(O)C(=O)C3=C(O)c4c(O)cccc4C[C@H]3C[C@@H]12 | -9% (inactive) | -8% (inactive) | 14% (inactive) | 10% (inactive) | 9% (inactive)
5 | Cc1cccc(/C=N/NC(=S)N2CCCC2)n1 | -21% (inactive) | -21% (inactive) | -24% (inactive) | -27% (inactive) | 38% (inactive)
6 | Cc1ccc(CC2(OCCN(C)C)CCC(C(C)(C)C)CC2)cc1 (stereo not given) | -4% (inactive) | -9% (inactive) | -3% (inactive) | -2% (inactive) | 97% (active)
7 | O=C(CC(=O)n1nc(-c2ccccc2)c(N=Nc2ccc(Cl)cc2)c1-c1ccccc1)Nc1cccc(Cl)c1 | 1% (inactive) | 8% (inactive) | 14% (inactive) | 26% (inactive) | 29% (inactive)
8 | Cc1ccc(S/C(=C\C(=O)O)c2ccccc2)cc1 | -6% (inactive) | 2% (inactive) | 15% (inactive) | 25% (inactive) | 52% (inactive)
